# Data reported in PubChem BioAssay.
# Inconclusive results are not listed. For some assays here: Potency and affinity values are given separately. The source made the active and inactive calls.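 How the source made its calls, unless noted: active means at least 20% inhibition of 6-phosphogluconate dehydrogenase activity; inactive means the rest.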
# Key:
# [1] = target: 6-phosphogluconate dehydrogenase, decarboxylating (Homo sapiens) (UniProt P52209); test: inhibition of human phosphogluconate dehydrogenase – biochemical, recombinant enzyme, NADPH absorbance, primary screen (AID 1159550); conditions: recombinant 6PGD, NADPH absorbance 341 nm; at 10 µM; stronger effect = higher value
# [2] = system: Aerobactin synthetase IucA (Klebsiella pneumoniae hvKP1); test: IucA enzyme inhibition, primary screen, biochemical, Spectrum library (AID 1346200; call rule not given here;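 further: 100% = wells without compound and 0% = wells lacking enzyme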); conditions: malachite green pyrophosphate, A620, at 8 µM, stronger effect = lower value
# [3] = target: Mitogen-activated protein kinase 7 (Homo sapiens) (UniProt Q13164); test: Gal4-ERK5 driven luciferase induction – cell-based, HTS, primary screen (AID 1508626;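 active means luciferase signal above three times the same-plate solvent-only control wells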;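 further: luciferase driven by Gal4-ERK5 fusion binding five Gal4 sites before minimal TATA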); conditions: HeLa Gal4-ERK5 transactivation, 18 h, at 5 µM, stronger effect = higher value
# [4] = blockers of MitoPT in mitochondria (AID 1580; call rule not given here); conditions: isolated mitochondria, permeability transition inhibition
# [5] = blockers of polyQ-driven CASP3 activation – cell-based (AID 1583); conditions: polyglutamine-induced caspase-3 activation, cell assay; stronger effect = higher value;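 tested at 10 µM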
# [6] = yeast 75Q aggregation reduction – 75Q-TubU reporter (AID 1593); conditions: Yeast 75Q polyglutamine aggregation reporter
# [7] = restoration of touch response, mutant HTT neurons – whole organism, C. elegans mechanosensory neurons, N-terminal huntingtin (AID 1599); conditions: C. elegans polyQ-huntingtin mechanosensory neurons, stronger effect = higher value
# [8] = blockers of cytochrome c efflux from mitochondria – biochemical, purified mitochondria (AID 1603); conditions: stronger effect = lower value;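 further: mouse liver mitochondria challenged with calcium chloride; signal normalized to the plate average as 100%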
# [9] = polyglutamine aggregate formation blockers (AID 1604); conditions: polyglutamine-induced protein aggregation inhibition assay; stronger effect = higher value; tested at 2.5 µM
# [10] = rescue of PC12 cells from polyQ htt toxicity – LDH release (AID 1610); conditions: PC12 mutant huntingtin toxicity, final LDH at 4 uM, stronger effect = lower value
# [11] = glutamate transport activators, MN-1 cells, MN-1 cell line (AID 1612); conditions: MN-1 motor neuron cells, stronger effect = higher value;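 further: tested at 1 µM final; 0% = mean of DMSO vehicle wells on each plate; positive means more glutamate uptake than control and negative means less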
# [12] = 75Q-TubH aggregate inhibition, S. cerevisiae, yeast (AID 1616); conditions: S. cerevisiae 75Q-TubH polyglutamine aggregation suppression; stronger effect = higher value
# [13] = target: ATP-dependent translocase ABCB1 (Homo sapiens) (UniProt P08183); test: P-glycoprotein substrate transport blockade – cell-based (AID 377; in the data active means fluorescence slope change above about 50%); conditions: MDR1-expressing cells, fluorescent substrate accumulation slope; stronger effect = higher value; concentration not given here
# [14] = P. berghei load reduction in hepatocytes – cell-based, HepG2, luciferase luminescence, HepG2 viability, primary screen (AID 624349; in the data active means parasite load remaining mostly below about 12%, no sharp cut-off; inactive means mostly above about 10%;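 further: 100% = mean of DMSO negative control wells on the same plate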); conditions: P. berghei liver stage in HepG2, luciferase luminescence, concentration not given here; parasite load remaining: stronger effect = lower value; viability: measured here: HepG2 viability without parasites
# [15] = viability loss with induced miR-34 in A549 – imaging, A549 dox-inducible miR-34, nuclei and caspase counts, primary screen (AID 1347080;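 active means compounds whose cell count with miR-34 switched on is under 0.7 times the count with it off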); conditions: A549 miR-34 inducible, Hoechst nuclei count, 48 h
# [16] = target: NAD(+) hydrolase SARM1 (Homo sapiens) (UniProt Q6SZW1); test: blocking NAD cleavage by SARM1 SAM-TIR – cell lysate, NAD-Glo luminescence (AID 1508614;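 active means compound whose remaining NAD level is above about 45 nM, limit read from the data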); conditions: SAM-TIR HEK293T lysate NADase, at 1 µM, stronger effect = higher value
# NAD(+) hydrolase SARM1 (Homo sapiens), sequence (Q6SZW1 whole entry, looked up): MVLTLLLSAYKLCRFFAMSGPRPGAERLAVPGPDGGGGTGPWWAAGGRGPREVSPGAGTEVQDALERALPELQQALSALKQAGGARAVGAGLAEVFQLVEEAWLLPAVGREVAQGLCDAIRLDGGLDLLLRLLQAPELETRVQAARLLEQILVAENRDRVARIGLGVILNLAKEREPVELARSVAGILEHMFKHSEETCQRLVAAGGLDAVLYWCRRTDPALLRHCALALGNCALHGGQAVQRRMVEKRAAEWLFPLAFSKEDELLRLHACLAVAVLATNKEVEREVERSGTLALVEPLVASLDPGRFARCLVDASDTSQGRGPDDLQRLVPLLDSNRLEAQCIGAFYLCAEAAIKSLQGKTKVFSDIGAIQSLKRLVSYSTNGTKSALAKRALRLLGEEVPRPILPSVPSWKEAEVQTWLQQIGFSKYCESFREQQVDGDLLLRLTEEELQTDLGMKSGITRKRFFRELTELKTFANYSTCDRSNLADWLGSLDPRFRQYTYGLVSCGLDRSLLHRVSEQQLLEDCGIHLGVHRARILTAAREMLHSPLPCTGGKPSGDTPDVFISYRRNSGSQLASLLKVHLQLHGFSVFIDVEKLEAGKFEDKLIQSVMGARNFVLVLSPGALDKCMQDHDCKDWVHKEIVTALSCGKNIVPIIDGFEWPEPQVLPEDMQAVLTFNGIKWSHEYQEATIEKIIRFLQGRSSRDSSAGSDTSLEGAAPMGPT
# 6-phosphogluconate dehydrogenase, decarboxylating (Homo sapiens), sequence (P52209 whole entry, looked up): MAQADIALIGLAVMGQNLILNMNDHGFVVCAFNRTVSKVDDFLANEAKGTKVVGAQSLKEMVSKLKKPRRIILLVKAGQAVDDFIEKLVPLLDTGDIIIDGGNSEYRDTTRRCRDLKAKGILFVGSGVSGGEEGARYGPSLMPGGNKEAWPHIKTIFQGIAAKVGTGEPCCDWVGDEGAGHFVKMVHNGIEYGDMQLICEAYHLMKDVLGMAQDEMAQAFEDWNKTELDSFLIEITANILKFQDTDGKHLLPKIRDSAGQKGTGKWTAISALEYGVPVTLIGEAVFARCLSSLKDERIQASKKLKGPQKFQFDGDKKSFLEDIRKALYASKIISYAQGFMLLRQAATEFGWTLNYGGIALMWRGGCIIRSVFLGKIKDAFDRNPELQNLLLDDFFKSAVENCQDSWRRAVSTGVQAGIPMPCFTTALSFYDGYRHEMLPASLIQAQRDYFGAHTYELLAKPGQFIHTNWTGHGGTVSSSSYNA
# Mitogen-activated protein kinase 7 (Homo sapiens), sequence (Q13164 whole entry, looked up, the tested form may be a part): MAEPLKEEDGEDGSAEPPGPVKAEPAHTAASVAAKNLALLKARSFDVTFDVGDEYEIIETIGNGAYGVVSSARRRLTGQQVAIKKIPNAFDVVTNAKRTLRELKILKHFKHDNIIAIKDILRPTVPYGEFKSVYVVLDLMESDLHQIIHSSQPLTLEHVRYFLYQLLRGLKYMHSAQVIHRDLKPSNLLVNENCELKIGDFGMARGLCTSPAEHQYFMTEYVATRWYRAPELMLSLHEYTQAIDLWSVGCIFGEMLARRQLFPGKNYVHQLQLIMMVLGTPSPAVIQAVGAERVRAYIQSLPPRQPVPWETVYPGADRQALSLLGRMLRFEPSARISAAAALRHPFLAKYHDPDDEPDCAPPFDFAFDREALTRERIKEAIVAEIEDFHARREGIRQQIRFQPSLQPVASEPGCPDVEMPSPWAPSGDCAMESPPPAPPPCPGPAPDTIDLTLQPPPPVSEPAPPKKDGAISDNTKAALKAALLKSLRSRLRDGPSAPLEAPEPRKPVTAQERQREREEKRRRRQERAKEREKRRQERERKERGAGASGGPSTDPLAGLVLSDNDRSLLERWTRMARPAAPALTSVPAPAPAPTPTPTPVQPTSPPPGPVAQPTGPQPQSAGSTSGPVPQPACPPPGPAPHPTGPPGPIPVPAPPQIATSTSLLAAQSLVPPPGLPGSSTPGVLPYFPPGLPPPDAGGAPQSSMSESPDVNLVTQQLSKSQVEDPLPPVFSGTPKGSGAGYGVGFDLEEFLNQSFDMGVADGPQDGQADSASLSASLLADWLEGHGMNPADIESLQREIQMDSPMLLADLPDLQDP
# ATP-dependent translocase ABCB1 (Homo sapiens), sequence (P08183 whole entry, looked up): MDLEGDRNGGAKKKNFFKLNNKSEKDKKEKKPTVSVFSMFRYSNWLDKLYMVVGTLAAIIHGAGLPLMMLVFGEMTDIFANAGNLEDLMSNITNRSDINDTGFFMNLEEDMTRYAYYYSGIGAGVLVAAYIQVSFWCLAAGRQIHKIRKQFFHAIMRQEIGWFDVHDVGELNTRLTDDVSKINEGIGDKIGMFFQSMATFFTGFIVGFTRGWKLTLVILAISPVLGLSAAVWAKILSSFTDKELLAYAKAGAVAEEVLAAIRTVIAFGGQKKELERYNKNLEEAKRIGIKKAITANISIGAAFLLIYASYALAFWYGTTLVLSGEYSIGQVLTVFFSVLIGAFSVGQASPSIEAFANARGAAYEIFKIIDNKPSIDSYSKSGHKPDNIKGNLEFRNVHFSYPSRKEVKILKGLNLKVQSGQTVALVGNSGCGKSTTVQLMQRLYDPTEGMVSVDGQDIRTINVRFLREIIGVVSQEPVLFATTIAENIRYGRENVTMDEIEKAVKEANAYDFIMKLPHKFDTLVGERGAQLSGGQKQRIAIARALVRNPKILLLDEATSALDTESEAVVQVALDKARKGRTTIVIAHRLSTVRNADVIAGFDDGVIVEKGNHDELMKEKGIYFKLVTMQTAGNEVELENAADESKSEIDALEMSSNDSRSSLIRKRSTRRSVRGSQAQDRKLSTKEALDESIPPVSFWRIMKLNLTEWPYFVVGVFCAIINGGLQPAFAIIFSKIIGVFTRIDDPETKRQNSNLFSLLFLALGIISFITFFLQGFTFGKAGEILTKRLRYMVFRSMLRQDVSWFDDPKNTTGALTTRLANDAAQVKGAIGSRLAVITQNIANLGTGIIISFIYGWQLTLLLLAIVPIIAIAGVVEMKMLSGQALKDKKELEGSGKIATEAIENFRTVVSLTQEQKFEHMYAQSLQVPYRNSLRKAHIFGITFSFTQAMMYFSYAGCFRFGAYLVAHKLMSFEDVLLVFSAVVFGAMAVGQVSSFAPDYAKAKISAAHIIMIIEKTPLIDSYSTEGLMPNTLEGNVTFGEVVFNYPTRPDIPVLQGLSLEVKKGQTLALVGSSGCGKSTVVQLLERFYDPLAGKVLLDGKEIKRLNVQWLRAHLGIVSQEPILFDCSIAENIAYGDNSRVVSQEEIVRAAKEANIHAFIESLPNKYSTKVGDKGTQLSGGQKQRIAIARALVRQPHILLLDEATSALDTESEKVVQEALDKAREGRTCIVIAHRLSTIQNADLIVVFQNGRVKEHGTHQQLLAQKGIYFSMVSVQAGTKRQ
smiles,measurement,setting,value
CSc1nc(NC(C)C)nc(NC(C)C)n1,inhibition,[1],-9.01% (inactive)
same,activity remaining,[2],98.6% (inactive)
same,luciferase signal,[3],60 AU (inactive)
COP(=S)(OC)Oc1ccc([N+](=O)[O-])cc1,inhibition,[1],-0.396% (inactive)
same,luciferase signal,[3],72 AU (inactive)
CC1(C)C(=O)C=C[C@@]2(C)C1=C(O)C(=O)[C@]1(C)[C@@H]2CC[C@@]2(C)[C@H](c3ccoc3)C[C@H]3O[C@]321,inhibition,[1],11.8% (inactive)
same,luciferase signal,[3],12 AU (inactive)
CO[C@@H]1C[C@@H](C[C@H]2CC[C@H](C)[C@H]([C@@H](C)C(=O)O)O2)O[C@]2(O[C@](C)([C@H]3CC[C@@](C)(C4O[C@@H](C5O[C@@](O)(CO)[C@H](C)C[C@@H]5C)C[C@@H]4C)O3)C[C@H]2C)[C@@H]1C (stereo not given in full),EC50,[4],175 nM (active)
same,inhibition,[5],49.6%
same,score,[6],0.17
same,rescue above control,[7],2.36
same,cytochrome c release ratio,[8],0.42
same,inhibition of aggregation,[9],-0.07%
same,normalised LDH release,[10],0.812
same,glutamate uptake change,[11],-43.9%
same,aggregation suppression score,[12],0.0976
same,inhibition,[1],10.1% (inactive)
COc1cc2c(cc1O)C[C@H]1c3c(cc(O)c(OC)c3-2)CCN1C,fluorescence slope change,[13],14.6% (inactive)
same,parasite load remaining,[14],91.1% (inactive)
same,viability,[14],118%
same,inhibition,[1],3.02% (inactive)
same,fold change,"[15]; stronger effect = lower value, cell number ratio, induced over uninduced",0.885 (inactive)
same,fold change,[15]; measured here: relative caspase fold change +Dox/-Dox,1.54
same,cell count,"[15]; measured here: total cells with miR-34 induction, stronger effect = lower value",8000
same,cell count,[15]; measured here: total cells without miR-34 induction,9040
same,luciferase signal,[3],56 AU (inactive)
Cc1c(O)c(O)cc2c1CC=C1[C@@]2(C)CC[C@@]2(C)[C@@H]3C[C@](C)(C(=O)O)CC[C@]3(C)CC[C@]12C,inhibition,[1],-26.2% (inactive)
same,luciferase signal,[3],128 AU (inactive)
CNC(=O)Oc1cccc2c1OC(C)(C)C2,inhibition,[1],-14.7% (inactive)
same,luciferase signal,[3],44 AU (inactive)
C[C@H]1O[C@@H](O[C@H]2[C@@H](O)C[C@H](O[C@H]3[C@@H](O)C[C@H](O[C@H]4CC[C@@]5(C)[C@H](CC[C@@H]6[C@@H]5CC[C@]5(C)[C@@H](C7=CC(=O)OC7)[C@@H](O)C[C@]65O)C4)O[C@@H]3C)O[C@@H]2C)C[C@H](O)[C@@H]1O,inhibition,[1],-2.27% (inactive)
same,luciferase signal,[3],16 AU (inactive)
C[C@@H]1[C@H](O)[C@@H](C)/C=C/C=C/CC/C=C/C=C/C=C/C=C/C(O[C@H]2O[C@H](C)[C@@H](O)[C@H](N)[C@@H]2O)CC2O[C@](O)(CC(O)C(O)CCC(O)CC(O)CC(O)CC(=O)O[C@H]1C)CC(O)C2C(=O)O (stereo not given in full),inhibition,[1],8.65% (inactive)
same,remaining NAD,[16],10 nM (inactive)
same,luciferase signal,[3],56 AU (inactive)
